Laboratory results from PubChem BioAssay (EPA / NIEHS).
Activity calls are given as the source filed them. The calls were made as follows: active = hit-call score of the fitted dose curve at least 0.9, where 1 is the maximum; inactive = score below 0.9.

Experiments:
[1] = read-out: Interleukin-6 (IL6), IL6 (gene 3569); assay: BSK_CASM3C_IL6: BioMAP Diversity Plus: CASM3C Assay for Interleukin-6 (IL6) Biomarker Activity for (AID 2283040); conditions: primary human coronary artery smooth muscle cells; actives raise or lower the signal
[2] = read-out: Tissue plasminogen activator (tPA), PLAT (gene 5327); assay: BSK_BE3C_tPA: BioMAP Diversity Plus: BE3C Assay for Tissue plasminogen activator (tPA) Biomarker Activity (AID 2283041); conditions: primary human bronchial epithelial cells; actives raise or lower the signal
How it was run: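 Using human lung primary bronchial epithelial cells, tPA was measured by ELISA 24 h after dosing; data fitted relative to DMSO.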

[3] = read-out: Interleukin-8 (IL8), CXCL8 (gene 3576); assay: BSK_CASM3C_IL8: BioMAP Diversity Plus: CASM3C Assay for Interleukin-8 (IL8) Biomarker Activity (AID 2283042); conditions: primary human coronary artery smooth muscle cells; actives raise or lower the signal;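 also: IL-8 protein level quantified by ELISA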
[4] = read-out: Human Leukocyte Antigen - DR isotype (HLADR), HLA-DRA (gene 3122); assay: BSK_CASM3C_HLADR: BioMAP Diversity Plus: CASM3C Assay for Human Leukocyte Antigen - DR isotype (HLADR) Biomarker Activity (AID 2283043); conditions: primary human coronary artery smooth muscle cells; actives raise or lower the signal;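 also: cell-surface HLA-DR protein level quantified by ELISA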
[5] = read-out: Macrophage colony-stimulating factor (MCSF), CSF1 (gene 1435); assay: BSK_CASM3C_MCSF: BioMAP Diversity Plus: CASM3C Assay for Macrophage colony-stimulating factor (MCSF) Biomarker Activity (AID 2283044); conditions: primary human coronary artery smooth muscle cells; actives raise or lower the signal;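 also: M-CSF protein amount quantified by ELISA after 24 h exposure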
[6] = read-out: Low-density lipoprotein receptor (LDLR), LDLR (gene 3949); assay: BSK_CASM3C_LDLR: BioMAP Diversity Plus: CASM3C Assay for Low-density lipoprotein receptor (LDLR) Biomarker Activity (AID 2283045); conditions: primary human coronary artery smooth muscle cells; actives raise or lower the signal;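 also: LDLR protein level on the cell surface quantified by ELISA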
[7] = read-out: Monocyte Chemoattractant Protein-1 (MCP1), CCL2 (gene 6347); assay: BSK_CASM3C_MCP1: BioMAP Diversity Plus: CASM3C Assay for Monocyte Chemoattractant Protein-1 (MCP1) Biomarker Activity (AID 2283046); conditions: primary human coronary artery smooth muscle cells; actives raise or lower the signal;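 also: MCP-1 level quantified by ELISA 24 h after dosing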
[8] = BSK_CASM3C_Proliferation: Cell Proliferation Assessment in the BioMAP Diversity Plus: CASM3C Assay (AID 2283047); conditions: primary human coronary artery smooth muscle cells;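 also: sulforhodamine B total protein stain as relative cell number at 560 nm; sub-confluent cells exposed 48 h before staining; fitted both ways against DMSO so gain or loss of cell number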
[9] = read-out: Monokine induced gamma interferon (MIG), CXCL9 (gene 4283); assay: BSK_CASM3C_MIG: BioMAP Diversity Plus: CASM3C Assay for Monokine induced gamma interferon (MIG) Biomarker Activity (AID 2283048); conditions: primary human coronary artery smooth muscle cells; actives raise or lower the signal;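 also: MIG protein level measured by ELISA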
[10] = read-out: serum amyloid A (SAA), SAA1 (gene 6288); assay: BSK_CASM3C_SAA: BioMAP Diversity Plus: CASM3C Assay for serum amyloid A (SAA) Biomarker Activity (AID 2283049); conditions: primary human coronary artery smooth muscle cells; actives raise or lower the signal;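 also: SAA protein level quantified by ELISA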
[11] = BSK_CASM3C_SRB: Viability Assessment in the BioMAP Diversity Plus: CASM3C Assay (AID 2283050); conditions: primary human coronary artery smooth muscle cells;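 also: total protein by SRB staining as cytotoxicity measure in parallel cultures; cells exposed to compound for 24 h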
[12] = read-out: Thrombomodulin, THBD (gene 7056); assay: BSK_CASM3C_Thrombomodulin: BioMAP Diversity Plus: CASM3C Assay for Thrombomodulin Biomarker Activity (AID 2283051); conditions: primary human coronary artery smooth muscle cells; actives raise or lower the signal;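 also: thrombomodulin protein level measured by ELISA 24 h after dosing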
[13] = read-out: Tissue Factor, F3 (gene 2152); assay: BSK_CASM3C_TissueFactor: BioMAP Diversity Plus: CASM3C Assay for Tissue Factor Biomarker Activity (AID 2283052); conditions: primary human coronary artery smooth muscle cells; actives raise or lower the signal;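 also: cell surface tissue factor protein level read by ELISA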
[14] = read-out: Interferon-gamma inducible Protein 10 (IP10), CXCL10 (gene 3627); assay: BSK_hDFCGF_IP10: BioMAP Diversity Plus: hDFCGF Assay for Interferon-gamma inducible Protein 10 (IP10) Biomarker Activity (AID 2283053); conditions: primary human foreskin fibroblasts; actives raise or lower the signal
How it was run: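 Chemical-treated human skin fibroblasts (primary) were sampled at 24 h for IP-10 by ELISA. Both increases and decreases relative to DMSO were scored.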

[15] = read-out: Urokinase-type plasminogen activator receptor (uPAR), PLAUR (gene 5329); assay: BSK_CASM3C_uPAR: BioMAP Diversity Plus: CASM3C Assay for Urokinase-type plasminogen activator receptor (uPAR) Biomarker Activity (AID 2283054); conditions: primary human coronary artery smooth muscle cells; actives raise or lower the signal;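 also: cell-surface uPAR protein level quantified by ELISA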
[16] = read-out: Vascular cell adhesion molecule 1 (VCAM1), VCAM1 (gene 7412); assay: BSK_CASM3C_VCAM1: BioMAP Diversity Plus: CASM3C Assay for Vascular cell adhesion molecule 1 (VCAM1) Biomarker Activity (AID 2283055); conditions: primary human coronary artery smooth muscle cells; actives raise or lower the signal;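 also: VCAM-1 protein level quantified by ELISA on the cells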
[17] = read-out: Collagen III, COL3A1 (gene 1281); assay: BSK_hDFCGF_CollagenIII: BioMAP Diversity Plus: hDFCGF Assay for Collagen III Biomarker Activity (AID 2283056); conditions: primary human foreskin fibroblasts; actives raise or lower the signal
How it was run: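 hDFCGF primary human dermal fibroblasts; 24 h chemical exposure; collagen III by ELISA; bidirectional curve fit vs DMSO baseline (gain or loss of signal).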

[18] = read-out: Epidermal growth factor receptor (EGFR), EGFR (gene 1956); assay: BSK_hDFCGF_EGFR: BioMAP Diversity Plus: hDFCGF Assay for Epidermal growth factor receptor (EGFR) Biomarker Activity (AID 2283057); conditions: primary human foreskin fibroblasts; actives raise or lower the signal
How it was run: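 Cell-based multiplexed assay in primary human foreskin fibroblasts. EGFR is read by ELISA 24 h after treatment and compared with DMSO controls.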

[19] = read-out: Interleukin-8 (IL8), CXCL8 (gene 3576); assay: BSK_hDFCGF_IL8: BioMAP Diversity Plus: hDFCGF Assay for Interleukin-8 (IL8) Biomarker Activity (AID 2283058); conditions: primary human foreskin fibroblasts; actives raise or lower the signal
How it was run: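 ELISA read-out of IL-8 from primary human foreskin fibroblast cultures taken 24 h after dosing; values are bidirectional fits relative to DMSO vehicle.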

[20] = BSK_hDFCGF_Proliferation: Cell Proliferation Assessment in the BioMAP Diversity Plus: hDFCGF Assay (AID 2283059); conditions: primary human foreskin fibroblasts;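 also: curves fitted for both rise and fall of signal versus DMSO baseline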
How it was run: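 Sub-confluent human foreskin fibroblast cultures receive test chemical […]. Relative cell number is quantified by sulforhodamine B staining (0.1%, after 10% TCA fixation) at 560 nm, with bidirectional fitting referenced to DMSO.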

Measured: AC50

Nc1nc(N)c2nc(CNc3ccc(C(=O)N[C@@H](CCC(=O)O)C(=O)O)cc3)cnc2n1
inactive: all assays above

CCOC(=O)C(C)(C)Oc1ccc(Cl)cc1
inactive: all assays above

C=CCOC(=O)c1ccccc1C(=O)OCC=C
inactive: all assays above

CC(CO)OC(C)CO (stereo not given) (tested in a mixture with another compound)
inactive: all assays above

COCCOCCOC
active: [17] 0.148 µM
inactive: all other assays above

Cc1cc(=O)[nH]c(=S)[nH]1
inactive: all assays above

Cc1oc(-c2ccccc2)nc1CCOc1cccc2c1ccn2CCC(=O)O
active: [2] 20 µM
inactive: all other assays above

CNCc1cc(F)ccc1Oc1ccc(Cl)c(Cl)c1
active: [6] 13.8 µM | [8] 22 µM | [20] 23.8 µM
inactive: all other assays above

CN1CCCC1=O
inactive: all assays above

CN1CCN(Cc2cc(-c3ccc4[nH]c(=O)oc4c3)co2)[C@@H](c2ccc(F)cc2)C1
active: [2] 3.27 µM | [7] 0.736 µM | [8] 12.3 µM | [20] 17.6 µM
inactive: all other assays above

CCCCCCCCCCCCCCCC
inactive: all assays above

CC=Cc1ccc(O)c(OC)c1
active: [20] 24.6 µM
inactive: all other assays above

Cc1ccc(C)c(C)c1
inactive: all assays above
